Rows were chosen to be rich in hits. Some 0.83% of all compounds tested hit in one or more screens of this group.
Hsp70 activator – transcriptional activators of Hsp70; HeLa Hsp70 promoter luciferase reporter, luminescence; scaled: vehicle 0, proteasome-inhibitor control 100%; activation, % at 10 µM; hit rate 0.04% among 200,000;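 active = activation above the mean across all tested compounds plus 3 SD, cutoff set per campaign, cut at about 5.5% in these data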;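 note: 100% = MG132 at 30 µM as the positive control and 0% = DMSO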
S1P4 ag – activates the human S1P4 receptor; O95977; S1P4-expressing cell line, agonist reporter assay; AID 1509; activation, % at 4.98 µM; hit rate 0.35% among 220,000; in the data active = activation above about 11%;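 note: 0% = DMSO vehicle and 100% = reference agonist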
S1P3 antagonist – antagonists of human S1P3 receptor. Q99500. CHO S1P3 NFAT-BLA reporter, FRET fluorescence, antagonist mode. inhibition, % at 4.98 µM. hit rate 0.27% among 170,000;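 active = inhibition above the plate cutoff, the mean inhibition of test wells on that plate plus 3 SD, cut at about 28% in these data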;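 note: cells challenged with S1P at its EC80 of 0.8 µM; blue over green emission ratio from cleaved BLA substrate after 4 h stimulation; 0% = S1P-stimulated wells and 100% = unstimulated DMSO-only wells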
Pf gamet viab – P. falciparum stage V gametocyte viability inhibition | P. falciparum stage V gametocytes, ATP luminescence, 24 h | inhibition, % at 10.9 µM | hit rate 0.065% among 150,000;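 active = inhibition above the mean plus 3 SD of compounds within the control limits, set per campaign, cut at about 38% in these data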;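 note: 0% = DMSO wells and 100% = medium only without gametocytes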
S1P4 antagonist – blocks the human S1P4 receptor. O95977. inhibition, % at 4.98 µM. S1P4-expressing cells, antagonist mode, reporter read-out. AID 1510. hit rate 0.26% among 220,000; in the data active = inhibition above about 29%;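 note: 0% = wells stimulated with agonist and 100% = vehicle wells without agonist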
S1P4 antag cf – human S1P4 antagonism, confirmation | AID 1524 | shares compounds with S1P4 antagonist | S1P4-expressing cell line, antagonist mode, reporter read-out | hit rate 71% among 520 | inhibition, % at 4.98 µM; in the data active = inhibition above about 30%
S1P1 antag – blocks human S1P1, counter-screen for S1P4 antagonists; shares compounds with S1P4 antagonist; inhibition, % at 4.98 µM; hit rate 37% among 520; cell-based S1P1 antagonist counterscreen, inhibition; in the data active = inhibition above about 40%;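 note: receptor stimulated with S1P near its EC80; 0% = agonist stimulated wells and 100% = vehicle only wells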
Target sequence (P21453 whole entry, looked up): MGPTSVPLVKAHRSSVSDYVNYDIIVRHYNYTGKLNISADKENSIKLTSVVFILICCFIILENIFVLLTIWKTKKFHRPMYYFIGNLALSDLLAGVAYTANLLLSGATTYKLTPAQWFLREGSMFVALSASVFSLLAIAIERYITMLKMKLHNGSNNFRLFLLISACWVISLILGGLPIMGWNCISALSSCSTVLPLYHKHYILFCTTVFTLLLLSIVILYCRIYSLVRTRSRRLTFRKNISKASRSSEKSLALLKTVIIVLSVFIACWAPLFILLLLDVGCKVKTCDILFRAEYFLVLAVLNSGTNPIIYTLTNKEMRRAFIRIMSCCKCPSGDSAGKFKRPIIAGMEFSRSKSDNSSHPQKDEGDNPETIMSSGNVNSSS
* hit, by the source's call; x = no result given.

SMILES	Hsp70 activator	S1P4 ag	S1P3 antagonist	Pf gamet viab	S1P4 antagonist	S1P4 antag cf	S1P1 antag
COc1ccc(NC(=O)CC2C(=O)N(Cc3ccccc3)C(=S)N2CCN2CCOCC2)cc1 (configuration not stated)	-0.1	-0.8	-8.4	18.6	7.1	x	x
CC(=NCc1ccco1)c1c(C)[nH]n(-c2nc3ccccc3s2)c1=O	0.0	0.0	14.8	x	-5.9	x	x
Cc1ccc(S(=O)(=O)N(C)c2c(C)ccc(S(=O)(=O)NC(C)(C)C)c2C)cc1	-0.1	-0.3	-11.4	-7.7	-7.6	x	x
COc1ccc(/C=c2/sc3n(c2=O)C(c2ccccc2OC)C2=C(N=3)c3ccccc3CC2)cc1O (configuration not stated)	0.1	-3.8	x	-19.1	33.3*	77.7*	69.5*
COCCNC(=O)C/C(C)=N/NC(=O)C(=O)NC1CCCCC1	0.1	2.0	-2.8	1.0	-21.8	x	x
COCC1CCCN(C(=O)c2ccc(OC3CCN(Cc4ccccn4)CC3)cc2)C1 (configuration not stated)	-0.2	-0.2	-2.4	9.7	-7.5	x	x
O=C1C2CCCN2C(c2ccc(F)cc2)N1c1cccc(Cl)c1 (configuration not stated)	-0.2	-1.1	-31.8	x	1.9	x	x
Cc1ccc(-c2nc(NC(=O)c3nn(C)cc3[N+](=O)[O-])sc2C)cc1	1.0	-8.4	x	x	77.8*	115.0*	-9.6
Cc1ccc(/C=C/C(=O)c2nc3ccccc3[nH]2)cc1	0.0	2.0	x	-2.0	29.5*	80.5*	-5.5
CCC(=O)N1CCN(c2ccc(NC(=O)c3ccc([N+](=O)[O-])o3)cc2)CC1	1.0	-3.0	-2.9	1.9	77.8*	85.1*	73.9*
COc1ccccc1CCc1nnc(CCC(=O)NC(C)Cn2nc(C)cc2C)o1 (configuration not stated)	0.0	3.6	-1.2	1.1	-13.4	x	x
Nc1cccc2c1C(=O)N(C(=O)c1ccc(Cl)c(S(=O)(=O)N3CCCCCC3)c1)C2=O	0.4	2.5	x	x	31.9*	32.9*	0.0
Oc1ccccc1C1CC(c2cccs2)=NC(c2cccc(Br)c2)N1 (configuration not stated)	0.3	2.4	-1.0	-2.8	30.4*	43.4*	20.4
Cc1onc(-c2ccccc2)c1C(=O)Nc1nnc(N2CCCCCC2)s1	-0.3	-0.6	-7.4	x	-0.1	x	x
COc1ccc(NC(=O)/C(Cl)=C(/Cl)S(=O)(=O)Cc2ccc(C)cc2)cn1	2.8	2.1	x	x	59.8*	116.2*	89.3*
O=C(Cn1c(=O)oc2cc(S(=O)(=O)N3CCCCC3)ccc21)N1CCc2ccccc21	0.1	-1.5	x	x	-9.7	x	x
Cn1ncc([N+](=O)[O-])c1C(=O)N/N=C/c1cccc([N+](=O)[O-])c1	-0.4	-0.4	-5.4	24.9	-2.2	x	x
O=S1(=O)CCN(OCc2ccc(Cl)cc2)CC1	0.0	1.4	-0.1	-10.7	-23.0	x	x
Cc1cc(NC(=O)c2ccccc2Cl)c(C(C)C)cc1O	-0.1	-0.2	x	-16.0	-9.1	x	x
CN(c1ccccc1)c1ccc(/C=C/[N+](=O)[O-])cc1	0.1	2.5	-17.4	4.3	55.5*	119.4*	66.5*
COc1ccccc1-c1cc(C(F)(F)F)nc(S(C)(=O)=O)n1	0.1	-2.2	x	x	67.5*	85.9*	6.3
O=C1CCCCc2sc(Br)c([N+](=O)[O-])c2N1	x	-3.2	0.8	3.4	79.8*	102.2*	65.7*
Clc1ccc2c(c1)C(N1CCNCC1)Cc1ccccc1S2 (configuration not stated)	-0.1	-0.3	x	x	7.9	x	x
CCOC(=O)N1CCN(S(=O)(=O)/C=C/c2ccccc2)CC1	-0.3	1.7	12.7	4.3	-4.6	x	x
COC(=O)[C@@H](NC(=O)CCc1nnc(-c2ccsc2)o1)C(C)C	-0.1	-0.1	-8.1	5.8	-17.6	x	x
SMILES	Hsp70 activator	S1P4 ag	S1P3 antagonist	Pf gamet viab	S1P4 antagonist	S1P4 antag cf	S1P1 antag
O=C1/C(=C/c2ccc(N3CCOCC3)o2)SC(=Nc2ccccc2)N1CCc1c[nH]c2ccccc12	0.0	-0.2	x	x	45.8*	64.0*	45.7*
CC(C)c1nnc(NC(=O)CCS(=O)(=O)c2nc(-c3cccs3)cc(C(F)(F)F)n2)s1	0.0	-1.8	-2.7	x	50.0*	108.7*	53.9*
O=C(Nc1ccc(Cl)cc1)/C(=C/c1cccc(O)c1)c1nc2ccccc2s1	-0.2	-0.1	-10.0	-3.1	38.2*	99.1*	62.0*
Cn1c(-c2c(N)n(CCCc3ccccc3)c3nc4ccccc4nc23)nc2ccccc21	-0.2	1.4	x	x	37.0*	83.4*	105.9*
Cc1cc(C)c(C)c(OCc2nc(-c3cccnc3)no2)c1	-0.4	3.4	1.0	3.0	30.0*	9.2	12.5
O=C(CN1CCSCC1)N/N=C/c1cccc(Cl)c1	-0.4	2.5	-8.8	-6.0	-17.7	x	x
COc1cc(NC2CCCCC2O)c2nc(-c3ccc(Cl)cc3)ccc2c1 (configuration not stated)	x	0.0	25.2	x	30.2*	64.6*	62.4*
OC1(c2ccc(Br)cc2)CN(c2ccccc2)C2=[N+]1CCS2 (configuration not stated)	0.0	0.2	-4.5	-4.7	30.4*	8.5	1.9
CCCCc1ccc(/C=C2\C(=O)c3ccccc3C(O)=C2C(=O)OCC)cc1	-0.3	-1.0	x	x	35.6*	68.0*	21.5
O=C(CSc1ncccn1)N1CCN(S(=O)(=O)c2ccccc2)CC1	x	0.8	3.9	-8.1	-0.2	x	x
COC(=O)c1ccc(N2CCN(C(C)=O)CC2)c(NC(=O)COc2ccccc2C)c1	-0.3	5.1	-15.7	11.0	1.2	x	x
O=C(O)C(Oc1ccc2ccccc2c1)c1ccccc1 (configuration not stated)	x	x	x	-7.2	x	x	x
Nc1nnc(CCS(=O)(=O)c2ccc(Cl)cc2)s1	-0.3	-4.1	x	x	-1.4	x	x
O=C(Nc1cccc(-c2nc3ccccc3s2)c1)c1cc(-n2cnnc2)ccc1Cl	0.1	1.2	x	x	30.8*	15.6	4.0
CC1(C)CC(NC(=O)c2sc3cc(Cl)ccc3c2Cl)CC(C)(C)N1	0.0	1.2	-1.5	8.7	15.8	x	x
CC(C)(C)NC(=O)CN(CCc1ccccc1)C(=O)c1csnn1	-0.3	1.1	-4.0	x	-0.9	x	x
Cc1ccc(NC(=S)NNC(=O)C2CC2c2ccc(C)cc2)cc1 (configuration not stated)	-0.2	-4.5	x	5.7	3.4	x	x
CCOc1ccccc1N1CCN(C(=O)c2ccncc2)CC1	-0.3	1.5	-34.3	x	1.4	x	x
c1ccc2c(c1)CCc1ccccc1C2=C1CCNCC1	x	x	x	-9.1	x	x	x
CCC(Sc1nncn1C)C(=O)Nc1nnc(-c2ccccc2Cl)s1 (configuration not stated)	0.0	-0.9	-19.8	x	33.0*	27.9	4.7
CCOc1ccc(Cl)cc1C1=CC(=O)C[C@H](c2ccc(OC)cc2)C1	x	x	x	-4.8	x	x	x
Cc1ccc(NC(=O)C2=C(c3ccccc3)S(=O)(=O)CCS2(=O)=O)cc1	-0.1	-1.5	0.5	7.0	45.2*	108.3*	5.4
Cn1cccc1C(=O)NC(=O)COC(=O)C12CC3CC(CC(O)(C3)C1)C2	0.2	-2.6	x	1.7	33.1*	2.6	4.7
